D1 potentiator = human D1 dopamine receptor positive modulation. P21728. HEK293 TREx D1 cells, calcium flux, dopamine EC20 potentiation. potentiation, % at 10 µM. 360,000 compounds, 0.036% hits; in the data active means potentiation above about 30%
D1 ag = agonists of human D1 dopamine receptor | P21728 | HEK293 T-REx D1 cells, calcium flux, agonist mode | activation, % at 2 µM | 360,000 compounds, 1% hits | AID 504660; in the data active means activation above about 30%
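Inducible HEK293 T-REx D1 cells, force-coupled to calcium signalling, were plated at 4000 cells/well with tetracycline and held overnight at 30 C. After no-wash calcium dye loading, compound-evoked calcium rise over 180 s flagged agonists.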
D3 antag = antagonists of human D3 dopamine receptor | P35462 | D3R cells, DiscoveRx beta-arrestin luminescence, antagonist mode; stronger effect = lower value | max response, negative = inhibition, % | 360,000 compounds, 2.5% hits | AID 652054; in the data active means max response below about -50%
Target sequence (P35462 whole entry, looked up): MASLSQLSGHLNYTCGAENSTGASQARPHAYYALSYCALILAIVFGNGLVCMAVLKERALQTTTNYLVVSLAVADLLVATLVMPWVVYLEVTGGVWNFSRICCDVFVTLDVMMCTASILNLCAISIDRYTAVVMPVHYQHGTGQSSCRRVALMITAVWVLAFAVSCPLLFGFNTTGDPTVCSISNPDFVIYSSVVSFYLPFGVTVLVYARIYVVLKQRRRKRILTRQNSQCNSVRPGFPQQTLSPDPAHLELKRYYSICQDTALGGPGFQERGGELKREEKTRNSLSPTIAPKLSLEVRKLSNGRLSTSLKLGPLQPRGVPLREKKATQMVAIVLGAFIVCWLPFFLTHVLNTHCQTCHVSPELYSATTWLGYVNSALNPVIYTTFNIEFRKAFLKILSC
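Cells expressing the human receptor were seeded at 1500 cells/well, incubated overnight at 37 degrees C in 5% CO2, then exposed to library compounds with dopamine controls for 90 minutes at 37 degrees C before luminescent detection.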
DRD3 agonist = D3 dopamine receptor (human) agonism; 410,000 compounds, 0.58% hits; max activation, %; AID 652048; D3R DiscoveRx beta-arrestin cells, luminescence, 90 min; in the data active means max activation above about 30%
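Agonist mode: compounds and dopamine controls were applied to plated cells for 90 min at 37 degrees C after an overnight attachment at 1500 cells/well. Luminescent read-out followed 30 - 60 minutes at room temperature with DiscoveRx detection reagent.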
D1 antag = antagonists of human D1 dopamine receptor; P21728; HEK293 TREx D1 cells, calcium flux, dopamine EC80; stronger effect = lower value; activity change, negative = inhibition, % at 10 µM; 360,000 compounds, 3.2% hits; AID 504652; in the data active means activity change below about -30%
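Cells carrying a force-coupled, tetracycline-inducible human D1 receptor report calcium flux. Each well gets a 10 s baseline, compound with 180 s monitoring, then an EC80 dopamine stimulus with a second 180 s kinetic read.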
Of the large screens only hits and unclear results are named; the others gave an inactive call. Only some compounds are listed: those with a hit (about 6% of all), similar ones and a draw of the others.

C=C1CC[C@H](O)C/C1=C\C=C1/CCC[C@]2(C)[C@@H]([C@H](C)CCCC(C)C)CC[C@@H]12	none (no result: D1 potentiator, D1 ag, D3 antag, D1 antag)
CN1CCN(Cc2ccc(-c3ccc(Cl)cc3)o2)CC1	D3 antag -71
Cn1c(=O)c2c(c3ccccc31)OC(=O)CC2c1cccc(F)c1 (centres undefined)	none (no result: D3 antag)
Clc1ccc(C(c2ccccc2Cl)C(Cl)Cl)cc1 (centres undefined)	none
Cc1cccc2cc3c(N)c(C(=O)N4CCc5ccccc54)sc3nc12	D1 ag 126
CCCCNS(=O)(=O)c1ccc(N2CCCCS2(=O)=O)cc1	none (no result: D3 antag)
Oc1c(Cl)cc(Cl)cc1Sc1cc(Cl)cc(Cl)c1O	D1 antag -55.8 (no result: D3 antag)
COc1c2ccoc2c(OC[C@@H](OC(C)=O)C(C)(C)O)c2oc(=O)ccc12	DRD3 agonist 48
COc1cc(/C=C2\CCCc3c2nc2ccccc2c3C(=O)O)cc(Br)c1O	none (no result: D1 potentiator)
CC(C)C1Cc2c(sc3c2c(=O)n(Cc2ccccc2)c2nncn32)CO1 (centres undefined)	D3 antag -53
CCC(=O)N1CCc2cc(S(=O)(=O)CCC(=O)N3CCN(c4ccccc4Cl)CC3)ccc21	none (no result: D3 antag)
Cc1cc2c(s1)c1cnn(Cc3ccc(F)cc3Cl)c(=O)c1n2C	none (no result: D3 antag, DRD3 agonist)
O=C(NC(=S)NCc1nc2ccccc2[nH]1)c1ccccc1F	D3 antag -63
Cc1cc(NC(=O)CSc2ccccc2)no1	none
Cn1nnnc1SCC(=O)Nc1cccc([N+](=O)[O-])c1	none
COc1cccc(-c2c(C(=O)N/N=C(\C)c3ccncc3)nnn2-c2nonc2N)c1	none
CCN1C=C(Cc2ccc(F)cc2)C2=C(C1)C(c1ccc(F)cc1)C(C#N)=C(N)O2 (centres undefined)	D3 antag inconclusive, D1 antag -55.4
Cc1cc(Br)cn2c(Cc3ccccc3)c(-c3ccc(Cl)cc3)nc12	none (no result: D1 potentiator, D1 ag, D1 antag)
O=C1/C(=C/c2cccs2)Sc2ccccc21	D1 antag -93
CCNS(=O)(=O)c1ccc(CCC(=O)N2CCc3ccccc3C2)cc1	D3 antag -71.6
Cc1nn(-c2ccc(N3CCOCC3)nn2)c(C)c1CCC(=O)NCc1ccc(Cl)cc1	none (no result: D3 antag)
Cn1cc(CN(C(=O)Nc2ccccc2)C2CCCCC2)c2ccccc21	none (no result: D3 antag)
c1ccc(COc2cccc(CN3CCN(c4ccccn4)CC3)c2)cc1	DRD3 agonist 39.2
C=CCc1c(OC)ccc2ccc(=O)oc12	D3 antag -57
CCCCNC(=S)Nc1ccc(F)cc1	none
COc1ccccc1NC(=O)CC(c1ccc(OC(C)C)cc1)c1ccccc1OC (centres undefined)	DRD3 agonist 47
CCc1ccc(NC(=O)NCCN2CCc3ccccc3C2)cc1	D3 antag -69.0
Cc1c(-c2nsc(NC(=O)c3cccs3)n2)nnn1-c1ccc(F)cc1	none (no result: D3 antag)
Cc1ccc(S(=O)(=O)C2(C(=O)Nc3cccnc3)CC2)cc1	D3 antag -63.0
COc1ccc(N2C(=O)CC(Sc3nnnn3-c3ccc(F)cc3)C2=O)cc1 (centres undefined)	D3 antag -60
Cc1ccc2onc(CC(=O)N(C)c3ccccc3)c2c1	none (no result: D3 antag)
COc1ccc(-n2cc(CNCCc3cscn3)c(-c3ccccc3Cl)n2)cc1	D3 antag -101
CCn1cc2nc(SCc3cc(C)ccc3C)n(CCc3ccccc3)c(=O)c2n1	none (no result: D3 antag)
COc1ccc(CCN2C(=O)/C(=C\c3ccco3)SC2=S)cc1OC	DRD3 agonist 59
COc1ccc(CNC(=O)Cc2csc(NC(=O)Nc3ccccc3OC)n2)cc1	D1 antag -35
O=C(NCCN1CCC(n2c(=O)[nH]c3ccccc32)CC1)c1ccc(F)c(C(F)(F)F)c1	D3 antag -84 (no result: D1 potentiator, D1 ag, D1 antag)
Cn1c(-n2cccc2)c(-c2c(-c3ccc(F)cc3)[nH]c3c2c(=O)n(C)c(=O)n3C)c(=O)n(C)c1=O	none (no result: D3 antag)
O=c1oc2ccccc2c(NCc2ccccc2F)c1[N+](=O)[O-]	none
COc1cc(C(C)=O)ccc1OCC(=O)N1CCC(Cc2ccccc2)CC1	none (no result: D1 potentiator, D1 ag, D1 antag)
Cc1cc(C)cc(NC(=O)COc2cccc3c(=O)n(C)ccc23)c1	none (no result: D3 antag, D1 antag)
Cc1noc(C)c1CSc1nc2sc(C)c(C)c2c(=O)n1-c1ccccc1	none
COc1ccc(N2CCN(c3csc4ccc(Cl)cc4c3=O)CC2)cc1	D1 ag 43.3 (no result: D3 antag)
COc1ccccc1C(=O)NCc1nnnn1-c1ccc(C)c(C)c1	none (no result: D3 antag)
COC(=O)Nc1ncc(CN2CCC(c3ccccc3)CC2)s1	D3 antag -54.3
Nc1c2c(nc3ccn(-c4ccccc4)c(=O)c13)CCCCC2	D1 antag -35
Cc1ccc(-c2cc(C(F)F)nc(N3CCOCC3)n2)cc1	none
CS(=O)(=O)Nc1nnc(SCC(=O)Nc2cccc([N+](=O)[O-])c2)s1	D1 antag -79
COc1ccc(-c2nnc(SCc3ccccc3)n2N)cc1	D1 ag 63
Cc1nc(SCC(=O)N2c3ccccc3Sc3ccccc32)n[nH]1	D3 antag -57
Cc1cccc(NC(=O)N2CC(=O)Nc3sc4c(c3C2c2ccccc2)CCCC4)c1C (centres undefined)	none (no result: D3 antag)
NC(=O)[C@@H]1C[C@]2(NC(=O)NC2=O)c2cc(F)ccc2O1	none (no result: D1 potentiator, D1 ag, D3 antag, D1 antag)
COc1cc2c(C(=O)N3CCN(c4cccc(Cl)c4)CC3)cn(C)c(=O)c2cc1OC	none
CC(C)N(Cc1nc(-c2ccc(Cl)cc2)no1)C(=O)c1cccs1	none
O=c1c2ccccc2nc(-c2ccco2)n1Cc1ccccc1	none
CCOC(=O)c1cccc(NC(=O)CCc2nc(-c3ccc(C)cc3)no2)c1	D1 ag 31.4
Cc1cc(C)cc(NC(=O)C(=O)NCC(c2cccnc2)N2CCc3ccccc32)c1 (centres undefined)	none (no result: D3 antag)
COc1cccc2sc3ccc(NCc4ccc5c(c4)OCO5)cc3c(=O)c12	D1 ag 31
CCCCN1C(=O)/C(=C2/Sc3ccccc3N2C)S/C1=N\c1ncn[nH]1	D1 antag -54
COc1ccc(Br)cc1CNC(=O)Cn1c(=O)c2cccn2c2ccc(F)cc21	none (no result: D3 antag)
CCC(C)(C)C1CCc2[nH]nc(C(=O)NN)c2C1 (centres undefined)	none
CCC(=O)Oc1ccc2c(c1)CC[C@@H]1[C@@H]2CC[C@]2(C)[C@@H](OC(=O)CC)CC[C@@H]12	none (no result: D1 potentiator, D1 ag, D3 antag, D1 antag)
COc1ccc(N2CCN(C(c3cccc(OC)c3OC)c3nnnn3C3CCCC3)CC2)cc1 (centres undefined)	none

Bioassay records (PubChem BioAssay)
